Compounds without any hit were thinned out: in the full panel of roughly 83,000, 20% have a hit.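 Step 1: grow cells in 96-well plates. Step 2: add test compound at a single concentration. Step 3: incubate 48 h. Step 4: record percent growth.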 Values without a mark were called inactive. The source made the active and inactive calls. How the source made its calls: active means growth percent below 10; inactive means the rest.
Key:
Experiment in all cases: NCI-60 one-dose screen, 48 h (100 = growth as untreated, 0 = no growth, -100 = all killed)
Settings in all cases: 10 µM unless noted
NCI-H23 lung = test system: NCI-H23 lung
NCI-H226 lung = test system: NCI-H226 lung
HOP-62 NSCLC = test system: HOP-62 NSCLC
NCI-H460 lung = test system: NCI-H460 lung
HOP-92 NSCLC = test system: HOP-92 NSCLC
NCI-H522 lung = test system: NCI-H522 lung
A549/ATCC NSCLC = test system: A549/ATCC NSCLC
786-0 renal = test system: 786-0 renal
COLO 205 colon = test system: COLO 205 colon
DU-145 prostate = test system: DU-145 prostate
K-562 leukemia = test system: K-562 leukemia
MALME-3M melanoma = test system: MALME-3M melanoma
MDA-MB-231 breast = test system: MDA-MB-231 breast
RXF 393 renal = test system: RXF 393 renal
SF-268 CNS = test system: SF-268 CNS
SF-295 CNS = test system: SF-295 CNS
SF-539 CNS = test system: SF-539 CNS
UACC-257 melanoma = test system: UACC-257 melanoma
M14 melanoma = test system: M14 melanoma

| Structure (SMILES) | growth (NCI-H23 lung) | growth (NCI-H226 lung) | growth (HOP-62 NSCLC) | growth (NCI-H460 lung) | growth (HOP-92 NSCLC) | growth (NCI-H522 lung) | growth (A549/ATCC NSCLC) | growth (786-0 renal) | growth (COLO 205 colon) | growth (DU-145 prostate) | growth (K-562 leukemia) | growth (MALME-3M melanoma) | growth (MDA-MB-231 breast) | growth (RXF 393 renal) | growth (SF-268 CNS) | growth (SF-295 CNS) | growth (SF-539 CNS) | growth (UACC-257 melanoma) | growth (M14 melanoma) |
| --- | --- | --- | --- | --- | --- | --- | --- | --- | --- | --- | --- | --- | --- | --- | --- | --- | --- | --- | --- |
| COc1ccc(C(c2cc(OC)c(OC)c(OC)c2)N2CCN(Cc3ccccc3)CC2)cc1 (configuration not stated) | 88.5% | 85.4% | 69.7% | 74.4% | 70.6% | 52.4% | 78.4% | 82.6% | 61.8% | 102% | 26.4% | 74.8% | 71% | 72.3% | 86.4% | 68.7% | 81.2% | 84.2% | 52.8% |
| COc1ccc(/C=C/C(=O)c2cc3c(N)c(C(=O)Nc4ccccc4C)sc3nc2C)cc1 | 36.1% | 53.3% | 32.6% | 1.23% (active) | 79.2% | -28.4% (active) | 20.1% | 21.3% | -30.3% (active) | 13% | 15.3% | 51.7% | 15.5% | -23.1% (active) | 32.3% | 14.2% | -38.2% (active) | 64.8% | 3.29% (active) |
| CCN(CC)S(=O)(=O)c1ccc(S(=O)(=O)N2CCC[C@@H](C(=O)N3CCN(C(=O)OC(C)(C)C)CC3)C2)cc1 | 53.6% | 77.9% | 66.1% | 73.4% | 74.9% | 68.4% | 67.7% | 92.8% | 108% | 61.2% | 35% | 93.7% | 77.7% | 74.4% | 73.1% | 55.8% | 77.7% | 49.9% | 77.9% |
| COc1ccccc1-n1c(-c2cc(O)ccc2C)cn2c3c(=O)[nH]c(=O)n(C)c3nc12 | 90.6% | 107% | 68.2% | 91.6% | -1.51% (active) | 44.5% | 66.3% | 52.8% | 84.2% | 79.3% | 25.3% | 89.9% | 41.2% | 19.2% | 60.3% | 89.8% | 72.6% | 83.8% | 92.2% |
| CN(C)c1ccc(/C=C/C(=O)c2ccc(Nc3nc(Nc4ccc(F)cc4)nc(Nc4ccc(Cl)cc4)n3)cc2)cc1 | 73.3% | 89.3% | 78.3% | 62.7% | 51.3% | 56.4% | 53% | 71.2% | 64.2% | 84.4% | 23.7% | 64.3% | 80.1% | 22.4% | 84.1% | 44.8% | 82.2% | 82.2% | 54% |
| COc1ccc(OC)c(Nc2nnc(-c3ccc(Cl)cc3)o2)c1 | 75% | 93.8% | 46.7% | 18.8% | 100% | 89.9% | 44.7% | 26.4% | 99.1% | 70% | 83.5% | 66.9% | 85.6% | 90.4% | 55.4% | 29.2% | 50.7% | 104% | 93.1% |
| C[C@@H]1CC[C@@]2(OC1)O[C@H]1C[C@H]3[C@@H]4CC=C5C[C@@H](O[C@@H]6O[C@H](CO)[C@@H](O[C@@H]7O[C@@H](CO)[C@H](O)[C@H]7O)[C@H](O)[C@H]6O[C@@H]6O[C@@H](C)[C@H](O)[C@@H](O)[C@H]6O)CC[C@]5(C)[C@H]4CC[C@]3(C)[C@H]1[C@@H]2C | -95.5% (active) | -51.8% (active) | 6.56% (active) | -93.7% (active) | -67.2% (active) | -41.4% (active) | -96.8% (active) | -89.6% (active) | -89.9% (active) | -95.2% (active) | -1.01% (active) | -91.6% (active) | -95.3% (active) | -95% (active) | -54.8% (active) | -91.7% (active) | -99.2% (active) | -94% (active) | -92.6% (active) |
| Cc1ccccc1OCC(O)COc1ccccc1C | 404% | 97.9% | 96.2% | 96.8% | 93.9% | 77% | 84.2% | 100% | 98.2% | 120% | 114% | 88.5% | 103% | 80.5% | 99.4% | 98.5% | 95.9% | 89.2% | 98.5% |
